Experimental data reported in PubChem BioAssay (NCATS).
The source made the active and inactive calls. A call without a number means that no potency is given here. Unless noted, the call rests on the fitted dose curve; in most records, active means well fitted cell-killing curve with a large enough effect; inconclusive means small, poorly fitted or top-dose-only effect; inactive means flat fitted curve, though single readings scatter.

Test system: not listed separately
Assay: Cell Viability - LYMP1-002 - Assay at 24 hr (AID 993)
Conditions: LYMP1-002 lymphoblastoid cells viability; series mostly up to 92.2 µM
Outline: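 qHTS cytotoxicity at 24 h: CellTiter-Glo ATP luminescence in lymphoblastoid line LYMP1-002 incubated with compound at 37 °C. Concentration-response modeled with the Hill equation for AC50; tetraoctylammonium bromide served as positive control.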

| SMILES | Potency |
| --- | --- |
| Cc1cc(N=Nc2ccccc2C)ccc1N | inactive |
| OCCCCO | inactive |
| O=[N+]([O-])c1cc(Cl)c(Cl)c(Cl)c1 | inactive |
| CC(C)(COCC1CO1)COCC1CO1 (stereo not given) | inactive |
| Cc1ccc2c(c1N)C(=O)c1ccccc1C2=O | inactive |
| COc1ccccc1N | inactive |
| CC(C)(C)OOC(=O)c1ccccc1 | inactive |
| c1ccc(N=NNc2ccccc2)cc1 | inactive |
| COC(C)(C)C | inactive |
| C(CCOCC1CO1)COCC1CO1 (stereo not given) | inactive |
| O=[N+]([O-])/C=C/c1ccccc1 | inactive |

Test system: not listed separately
Assay: Cell Viability - LYMP1-002 - Assay at 40 hr (AID 994); further: nearly all actives have a fitted effect of over 60% in size; further: potency means the concentration at half of the fitted maximal effect
Conditions: LYMP1-002 lymphoblastoid cell viability; series mostly up to 92.2 µM
Outline: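 Cytotoxicity was read as loss of cellular ATP (CellTiter-Glo luminescence) after 40 hr compound exposure at 37 C of 2500 LYMP1-002 lymphoblastoid cells per well. Concentration-response data were fitted with the standard Hill equation to give AC50.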

| SMILES | Potency |
| --- | --- |
| O=C(O)C(Br)Br | inactive |
| Cc1ccc(OP(=O)(Oc2ccc(C)cc2)Oc2ccc(C)cc2)cc1 | inactive |
| Oc1c(Cl)c(Cl)cc(Cl)c1Cl | inactive |
| Nc1ccc(Cc2ccc(N)c(Cl)c2)cc1Cl | inactive |
| CN(C)c1ccc(N(C)C)cc1 | inactive |
| Brc1ccc(Oc2ccc(Br)cc2Br)c(Br)c1 | inactive |
| O=[N+]([O-])c1c(Cl)c(Cl)c(Cl)c(Cl)c1Cl | inactive |
| ClCC(Cl)Cl | inactive |
| C=CC(=O)OCCO | inactive |
| CC(C)Br | inactive |
| O=[N+]([O-])c1ccc(O)c([N+](=O)[O-])c1 | inactive |
| CC(C)[N+](=O)[O-] | inactive |
| CCCC[N+](=O)[O-] | inactive |
| Cc1cc(-c2cc(C)c(N)c(C)c2)cc(C)c1N | inactive |
| CCN(N=O)C(N)=O | inactive |
| N#CC(Cl)(Cl)Cl | inactive |
| CCCCC(CC)COC(=O)c1ccc(C(=O)OCC(CC)CCCC)c(C(=O)OCC(CC)CCCC)c1 (stereo not given) | inactive |
| O=C(O)C(Br)CBr (stereo not given) | inactive |
| Nc1c(Br)cc([N+](=O)[O-])cc1[N+](=O)[O-] | inactive |

| SMILES | Potency |
| --- | --- |
| O=[N+]([O-])c1ccccc1CCl | inactive |
| Cc1cc(C)cc(OP(=O)(Oc2cc(C)cc(C)c2)Oc2cc(C)cc(C)c2)c1 | inactive |
| N#CC(Br)Br | inactive |
| O=C(O)C(Cl)Br (stereo not given) | inactive |
| COP(=S)(OC)SCn1nnc2ccccc2c1=O | inactive |
| Nc1ccc([N+](=O)[O-])cc1N | inactive |
| O=C(O)c1cccc(Cl)c1 | inactive |
| Cc1cc(N=Nc2ccccc2C)ccc1N | inactive |
| OCCCCO | inactive |
| O=[N+]([O-])c1cc(Cl)c(Cl)c(Cl)c1 | inactive |
| CC(C)(COCC1CO1)COCC1CO1 (stereo not given) | inactive |
| Cc1ccc2c(c1N)C(=O)c1ccccc1C2=O | inactive |
| COc1ccccc1N | inactive |
| CC(C)(C)OOC(=O)c1ccccc1 | inactive |
| c1ccc(N=NNc2ccccc2)cc1 | inactive |
| COC(C)(C)C | inactive |
| C(CCOCC1CO1)COCC1CO1 (stereo not given) | 39.8 µM (active) |
| O=[N+]([O-])/C=C/c1ccccc1 | inactive |

Test system: not listed separately
Assay: qHTS Assay for Identification of Small Molecule Inducers of Hypoxia Response (AID 2120; active means well fitted curve in the direction sought with a large enough effect in the signal ratio, with a control signal flat, not every such curve was filed as active; inconclusive means small, poorly fitted or top-dose-only effect, or a change in a side signal; inactive means no such curve, though single readings can be large or run the other way; the % refers to the signal ratio)
Conditions: hypoxia response reporter cells, beta-lactamase ratio readout; series mostly up to 104 µM
Outline: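 Reporter induction read as the CCF4 blue/green (460nm/530nm) emission ratio after 2.5 h dye loading at room temperature. ME-180 HRE-beta-lactamase cells received titrated compounds for 17 h at 37 degrees Celsius; AC50 values derived.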

| SMILES | Potency |
| --- | --- |
| O=C(O)C(Br)Br | inactive |
| Cc1ccc(OP(=O)(Oc2ccc(C)cc2)Oc2ccc(C)cc2)cc1 | inactive |
| Oc1c(Cl)c(Cl)cc(Cl)c1Cl | inactive |
| Nc1ccc(Cc2ccc(N)c(Cl)c2)cc1Cl | inactive |
| CN(C)c1ccc(N(C)C)cc1 | inactive |
| Brc1ccc(Oc2ccc(Br)cc2Br)c(Br)c1 | inactive |
| O=[N+]([O-])c1c(Cl)c(Cl)c(Cl)c(Cl)c1Cl | inactive |
| CN1CSC(=S)N(C)C1 | inactive |
| ClCC(Cl)Cl | inactive |
| C=CC(=O)OCCO | inactive |
| CC(C)Br | inactive |
| O=[N+]([O-])c1ccc(O)c([N+](=O)[O-])c1 | inactive |
| CC(C)[N+](=O)[O-] | inactive |
| CCCC[N+](=O)[O-] | inactive |
| Cc1cc(-c2cc(C)c(N)c(C)c2)cc(C)c1N | inactive |
| Nc1cc(Cl)ccc1O | inactive |
| CCN(N=O)C(N)=O | inactive |
| N#CC(Cl)(Cl)Cl | inactive |
| CCCCC(CC)COC(=O)c1ccc(C(=O)OCC(CC)CCCC)c(C(=O)OCC(CC)CCCC)c1 (stereo not given) | inactive |
| O=C(O)C(Br)CBr (stereo not given) | inactive |

| SMILES | Potency |
| --- | --- |
| Nc1c(Br)cc([N+](=O)[O-])cc1[N+](=O)[O-] | inactive |
| O=[N+]([O-])c1ccccc1CCl | inactive |
| Cc1cc(C)cc(OP(=O)(Oc2cc(C)cc(C)c2)Oc2cc(C)cc(C)c2)c1 | inactive |
| N#CC(Br)Br | inactive |
| O=C(O)C(Cl)Br (stereo not given) | inactive |
| COP(=S)(OC)SCn1nnc2ccccc2c1=O | inactive |
| Nc1ccc([N+](=O)[O-])cc1N | inactive |
| O=C(O)c1cccc(Cl)c1 | inactive |
| Cc1cc(N=Nc2ccccc2C)ccc1N | inactive |
| OCCCCO | inactive |
| O=[N+]([O-])c1cc(Cl)c(Cl)c(Cl)c1 | inactive |
| CC(C)(COCC1CO1)COCC1CO1 (stereo not given) | inactive |
| Cc1ccc2c(c1N)C(=O)c1ccccc1C2=O | inactive |
| COc1ccccc1N | inactive |
| CC(C)(C)OOC(=O)c1ccccc1 | inactive |
| c1ccc(N=NNc2ccccc2)cc1 | inactive |
| COC(C)(C)C | inactive |
| C(CCOCC1CO1)COCC1CO1 (stereo not given) | inactive |
| CN(C)c1ccc(N)cc1 | inactive |
| O=[N+]([O-])/C=C/c1ccccc1 | inactive |

Target: Estrogen receptor (Homo sapiens) (UniProt P03372)
Sequence (P03372 whole entry, looked up): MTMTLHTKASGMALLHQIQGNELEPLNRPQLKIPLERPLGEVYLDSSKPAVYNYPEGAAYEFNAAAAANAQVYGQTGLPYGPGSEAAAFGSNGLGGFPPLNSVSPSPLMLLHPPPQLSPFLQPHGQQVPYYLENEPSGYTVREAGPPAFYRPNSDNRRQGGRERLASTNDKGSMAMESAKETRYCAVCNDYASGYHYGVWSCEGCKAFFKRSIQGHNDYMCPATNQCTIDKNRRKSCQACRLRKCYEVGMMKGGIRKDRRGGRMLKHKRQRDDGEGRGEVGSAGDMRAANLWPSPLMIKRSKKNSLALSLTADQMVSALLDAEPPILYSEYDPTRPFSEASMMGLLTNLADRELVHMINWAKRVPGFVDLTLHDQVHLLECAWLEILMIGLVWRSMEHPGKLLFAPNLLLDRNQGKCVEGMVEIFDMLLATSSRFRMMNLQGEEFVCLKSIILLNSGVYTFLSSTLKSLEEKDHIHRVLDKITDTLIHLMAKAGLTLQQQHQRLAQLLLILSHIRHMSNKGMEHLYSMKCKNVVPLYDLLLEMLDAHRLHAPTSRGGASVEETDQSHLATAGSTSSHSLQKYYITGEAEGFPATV
Assay: qHTS assay for small molecule antagonists of estrogen receptor alpha signaling (AID 588513; active means well fitted curve in the direction sought with a large enough effect in the signal ratio, with a control signal flat, not every such curve was filed as active; inconclusive means small, poorly fitted or top-dose-only effect, or effect the other way, or a change in a side signal; inactive means no such curve, though single readings can be large or run the other way; the % refers to the signal ratio; further: potency means the concentration at half of the fitted maximal effect)
Conditions: ER-alpha-UAS-bla HEK293, beta-lactamase ratio, antagonist mode; series mostly up to 76.9 µM
Outline: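 Fluorescence from CCF4 substrate after 2 h at room temperature gave reporter activity; cells had been exposed to compound and 0.5nM 17-beta-estradiol for 18 h at 37 C. Hill-equation fitting yielded IC50 and maximal response.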

| SMILES | Potency |
| --- | --- |
| O=C(O)C(Br)Br | inactive |
| CN(C)c1ccc(N(C)C)cc1 | inactive |
| CN1CSC(=S)N(C)C1 | inactive |
| CC(C)Br | inactive |
| O=[N+]([O-])c1ccc(O)c([N+](=O)[O-])c1 | inactive |
| CCCC[N+](=O)[O-] | inactive |
| Cc1cc(-c2cc(C)c(N)c(C)c2)cc(C)c1N | inactive |
| Nc1cc(Cl)ccc1O | inactive |
| CCN(N=O)C(N)=O | inactive |
| N#CC(Cl)(Cl)Cl | inactive |
| O=C(O)C(Br)CBr (stereo not given) | inactive |
| Nc1c(Br)cc([N+](=O)[O-])cc1[N+](=O)[O-] | inactive |
| N#CC(Br)Br | inactive |
| COP(=S)(OC)SCn1nnc2ccccc2c1=O | 31.6 µM [inconclusive] (active) |
| O=[N+]([O-])c1cc(Cl)c(Cl)c(Cl)c1 | inactive |
| c1ccc(N=NNc2ccccc2)cc1 | inactive |
| C(CCOCC1CO1)COCC1CO1 (stereo not given) | inactive |
